Measured values as given in PubChem BioAssay (NCATS).
Inconclusive results are not listed. Some compounds were tested as several samples or in several runs, with calls that do not always agree. A number with no mark means an inactive call. Calls of active or inactive are those of the source. The call rests on the fitted dose curve; in most records, active means well fitted inhibition curve with a large enough effect; inconclusive means small, poorly fitted or top-dose-only effect; inactive means flat fitted curve, though single readings scatter.

test: qHTS for Inhibitors of Plasmodium falciparum (DD2) proliferation (AID 504314); settings: P. falciparum Dd2 in erythrocytes, SYBR Green growth, 72 h; series mostly up to 6.11 µM; activity, negative = inhibition: at the top concentration
From the text: Plasmodium falciparum is a virulent malarial parasite that kills 1-2 million people worldwide each year. Malaria not only inflicts tremendous suffering and morbidity on the human population, but has dramatically influenced the course of civilization with profound sociological and economic implications (Shah, S. 2010). Transmitted by mosquitoes, the sporozoite form of the parasite enters the blood stream to infect hepatocytes, where they become merozoites that infect red blood cells (erythrocytes). Within erythrocytes, merozoites begin a […] cycle of growth and division, after which the parasite is released to infect new red blood cells. Gametocytes, which form within erythrocytes as well, circulate in the bloodstream and are ingested by the mosquito, thereby completing the life cycle (see CDC website). To profile malarial lines for differential chemical responses and to identify inhibitors of malarial growth, an assay that measures P. falciparum growth and replication within erythrocytes was employed. This assay uses a DNA binding fluorescent dye (SYBR Green) to detect parasite DNA following cell lysis. Because mature erythrocytes lack DNA, only Plasmodium-derived DNA is detected. The P. falciparum line cp250, derived from a malarial isolate from Cambodia, (Mu, J., et al. 2010) was added to the panel of lines, Dd2, HB3, 7G8 and GB4 in this study.
Laboratory of Assay Development and Screening Technology [ADST] and NIH Chemical Genomics Center [NCGC]
Boston University, Chemistry Department, Center for Chemical Methodology and Library Development [CMLD-BU]
NIH National Institute of Allergy and Infectious Diseases [NIAID]
ADST Assay Protocol Summary:
The 1536-well SYBR Green viability assay was based on the method of Bennett et al (2004) and described previously in 1536-well format (Yuan J., et al. 2009). For screening 3 ul culture medium was dispensed into 1536 well black clear bottom plates (Aurora Biotechnologies) using a Multidrop Combi (Thermo Fisher Scientific Inc.), 23 nL compounds in DMSO were added by a pin transfer (Cleveland, P.H. and Koutz, P.J, 2005) using a pin tool-based delivery system (Kalypsys), and 5 ul of erythrocytes infected with P. falciparum one of five lines (cp250, Dd2, HB3, 7G8 or GB4, 0.3% parasitemia, 2.5% hematocrit final concentration) were added. The plates were incubated at 37C in a humidified incubator in 5% CO2 for 72 h, and 2 ul lysis buffer (20 mM Tris HCl, 10 mM EDTA, 0.16% saponin, 1.6% triton X, 10X SYBR Green I (supplied as 10,000X final concentration by Invitrogen) was added to each well. The plates were mixed for 25 sec with gentle shaking and incubated overnight at room temperature in the dark. The following morning, fluorescence intensity at 485(14) nm excitation and 535(25) nm emission wavelengths was measured on an EnVision (Perkin Elmer) plate reader. Plate reads were normalized relative to the control inhibitor (0.29 uM artemisinin) and vehicle (DMSO) wells present on each plate and then corrected by an algorithm using vehicle-only control plates at the beginning and end of the compound plate stack.
Shah, S. (2010). The Fever: how malaria has ruled humankind for 500,000 years. New York, Sarah Crichton Books.
CDC web site, http://www.cdc.gov/malaria/about/biology/index.html
Mu, J., Myers, R.A., Jiang, H., Liu, S., Ricklefs, S., Waisberg, M., Chotivanich, K., Wilairatana, P., Krudsood, S., White, N.J., et Plasmodium falciparum genome-wide scans for positive selection, recombination hot spots and resistance to antimalarial drugs Nature Genetics 2010, 42, pp 268-271
Bennett TN, Paguio, M., Gligorijevic, B., Seudieu, C., Kosar, A. D., Davidson, E., and Roepe, P. D. Novel, rapid, and inexpensive cell-based quantification of antimalarial drug efficacy Antimicrobial Agents Chemother. 2004, 48(5): pp 1807-10
Yuan J, Johnson RL, Huang RL, Wichterman J, Jiang HY, Hayton K, Fidock DA, Wellems TE, Inglese J, Austin CP, Su XZ. […]
Potency means the concentration at half of the fitted maximal effect.

Compound	activity, negative = inhibition	Potency
C=CCNC(=O)N1C2=NC(C(=O)OC)=C(C(=O)OC)[C@@H]3N(C)c4ccccc4[C@]23C[C@H]1CO	-8.42%	–
COc1cc2c(cc1OC)C1OC(c3ccsc3)(C2)Oc2cc(C)oc(=O)c21 (stereo not given)	-9.03%	–
CC(C)=CCCC(C)=CCON=C1C[C@@H](O)[C@@H](O)[C@@H]2[C@H]3C(=O)N(c4cccc(Oc5ccccc5)c4)C(=O)[C@@H]3CC[C@H]12	4.99%	–
COC(=O)C1=C(C)[C@@H](O)[C@@H](C)[C@](C)(c2cc(OC)c(C)c(OC)c2COc2ccccc2)O1	–	inactive
CCCCc1cc2c(cn1)=C(OC(=O)c1cccs1)C(C)(OC(=O)CC)C(=O)C=2 (stereo not given)	1.64% [at 1.12 µM]	1.89 µM (active)
COC(=O)C1(C(=O)OC)C[C@@H]2CON=C2[C@@H]1c1ccccc1	-9.29%	–
O=P1(O)Oc2c(c(-c3ccccc3)cc3ccccc23)-c2c(-c3ccccc3)cc3ccccc3c2O1	-2.66%	–
CC(=O)OC[C@H]1O[C@H](CC=NO[C@@H](C)c2cn([C@H](CO)Cc3ccccc3)nn2)C=C[C@@H]1OC(C)=O	-1.55%	–
COC(=O)CC=C[C@@H](C)[C@H](NC(=O)OCC(Cl)(Cl)Cl)c1cccc(OC)c1	-6%	–
COC(=O)CC=C[C@@H](C)[C@@H](C=NO[C@@H](C)c1cn([C@H](CO)Cc2ccccc2)nn1)NS(=O)(=O)c1ccc(C)cc1	-7.76%	–
C[C@@H](ON=C1[C@H]2CCn3c(=O)n(-c4ccccc4)c(=O)n3[C@@H]2[C@H](O)[C@@H]2O[C@H]12)c1cn([C@H](CO)Cc2ccccc2)nn1	-7.04%	–
O=C1C[C@@H](c2ccccc2)[C@H](c2ccc(Br)cc2)O1	-4%	–
C=C(CO[C@@H]1C=C[C@@H](c2ccccc2)O[C@@H]1CO)c1ccccc1	-1.77%	–
O=C1[C@@H]2[C@H]3[C@H](O)[C@H](O)CC(=NOC[C@@H](O)COCc4ccco4)[C@@H]3CC[C@H]2C(=O)N1C[C@@H]1CCCO1	-0.652%	–
CC1(O)C(=O)C=C2C=C3CCCN3C=C2C1=O (stereo not given)	-7.26%	–
COc1ccc2c(c1)O[C@@H](c1ccc3c(c1)OCO3)[C@H](O)C2=O	-1.47%	–
COc1ccc(-c2nc3c(c4c2C[C@H](c2ccccc2)OC4)CN(C(=O)Nc2cccc(C#N)c2)CC3)c(C)c1	2.23% [at 1.12 µM]	–
COc1ccc2c(c1)c(CC(=O)NCc1ccc3c(c1)OCO3)c(C)n2C(=O)c1ccc(Cl)cc1	-5.55%	–
CCCCS(=O)(=O)N1CCc2nc(-c3ccccc3)c3c(c2C1)CO[C@@H](C)C3	–	inactive
CC(C)C(=O)NC(=O)[C@@H]1CCCN1C(=O)C=Cc1ccccc1	-4.59%	–

Compound	activity, negative = inhibition	Potency
C=COC[C@@H]1CN2[C@H](c3ccc(Br)cc3)[C@H](C)CC[C@H]2C(=O)O1	0.445%	–
COc1ccc2c(c1)O[C@@H](c1ccc3c(c1)OCO3)[C@H](OC(=O)Nc1ccc(OC(F)F)cc1)C2=O	-8.1%	–
C=CCOC(=O)N[C@H](c1cccc(OC)c1)[C@H](C)C=CCC(=O)OC	-10.6%	–
COC(=O)[C@H]1O[C@@H](c2c(OC)c(OC)c(C)c(OC)c2OC)[C@H](C)[C@@H](O)[C@@H]1C	-0.474%	–
O=C(C=Cc1ccccc1)c1ccccc1O	–	inactive
COC(=O)NC(CCc1ccccc1)C(C(C)=O)C(=O)OC (stereo not given)	-12%	–
C=CCOC(=O)N[C@H](c1ccccc1)[C@H](C)C=CCC(=O)OC	-3.48%	–
CC(=O)C1=CN(CCC=Cc2ccccc2)C(=O)NC1c1ccccc1 (stereo not given)	-6.91%	–
CC1(OC(=O)C2CCCC2)C(=O)C=C2C=C(c3ccsc3)N(C(CO)CO)C=C2C1=O (stereo not given)	–	inactive
COCC1=C(C(=O)OC)C(c2ccccc2)N(C(C)=O)C(=O)N1 (stereo not given)	0.0973%	–
CCCCCCCC=CC1=CC2(C)CC1(C)C(CCCCCCC)CC2=O (stereo not given)	-1.25%	–
CCN1C(=O)NC(CCc2ccccc2)C(C(C)=O)=C1C (stereo not given)	-8.38%	–
COC(=O)C(C(C)=O)C1c2ccccc2C=C(C)N1C(=O)OC (stereo not given)	-3.36% [at 1.12 µM]	–
O=C1Nc2cccc(Br)c2[C@@]12O[C@H](COc1ccccc1)CC1=CCC[C@H]12	-19.6%	–
C[C@H]1COC(=O)[C@H](Cc2ccccc2)NC(=O)[C@@H](C)COC(=O)[C@H](Cc2ccccc2)NC1=O	-1.02%	–
COC(=O)C1=C[C@@]2(c3ccc(OC)cc3[C@@H](OC)[C@@H]2C)[C@@H]2C=C[C@@H]1C2	-8.39%	–
Cc1ccc2[nH]c3nc(CCCn4ccnc4-c4ccccc4)nnc3c2c1	-9.19%	–
COCC=CC1=CC2=CC(=O)C(C)(OC(=O)c3cnc4ccccc4n3)C(=O)C2=CN1CCCCO (stereo not given)	-9.01%	–
CCN1C(=NCCCCO)N[C@@H](CCc2ccccc2)[C@H](C(=O)OC)[C@H]1C	3.09%	–
